Test results: PubChem BioAssay AID1159580 (chemical genetic matrix, 2015)
Among all 5,500 compounds or so, about 2,000 (36%) were called active. About 18% were inconclusive and are not listed. No stated cut-off is given here; in the data, active means normalized growth mostly below about 0.91 (no sharp cut-off); inconclusive means no clear call, values can overlap the other calls; inactive means mostly above about 0.92. Some of the results follow.

Test: chemical genetic growth profiling, strain panel (AID 1159580);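 further: tested at 20 µM; growth read once vehicle control cultures reached saturation at 30 °C; 1 = growth at the plate median or of vehicle wells; lower values mean less growth of the strain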
Conditions: S. cerevisiae deletion strains, growth OD

Measured: normalized growth

S=c1[nH]nc(Nc2ccc(I)cc2)s1
active: locus YAR019C, strain CDC15, hits give low values 0.839 | locus YBL105C, strain PKC1, hits give low values 0.874 | locus YBR135W, strain CKS1, hits give low values 0.881 | locus YBR136W, strain MEC1, hits give low values 0.871 | locus YBR160W, strain CDC28, hits give low values 0.885 | locus YDL017W, strain CDC7, hits give low values 0.873 | locus YDL028C, strain MPS1, hits give low values 0.873 | locus YDL108W, strain KIN28, hits give low values 0.868 | locus YDR052C, strain DBF4, hits give low values 0.874 | locus YDR226W, strain ADK1, hits give low values 0.878 | locus YDR477W, strain SNF1, hits give low values 0.644 | locus YER123W, strain YCK3, hits give low values 0.504 | locus YER133W, strain GLC7, hits give low values 0.607 | locus YFL009W, strain cdc4, hits give low values 0.845 | locus YFL029C, strain CAK1, hits give low values 0.814 | locus YFR003C, strain YPI1, hits give low values 0.869 | locus YFR028C, strain CDC14, hits give low values 0.871 | locus YGR040W, strain KSS1, hits give low values 0.658 | locus YGR092W, strain DBF2, hits give low values 0.326 | locus YHR030C, strain SLT2, hits give low values 0.279 | locus YHR079C, strain IRE1, hits give low values 0.362 | locus YIL147C, strain SLN1, hits give low values 0.866 | locus YJL095W, strain BCK1, hits give low values 0.396 | locus YJL157C, strain FAR1, hits give low values 0.699 | locus YJR016C, strain ILV3, hits give low values 0.85 | locus YJR066W, strain TOR1 (second series), hits give low values 0.14 | locus YJR066W, strain TOR1, hits give low values 0.462 | locus YKL193C, strain SDS22, hits give low values 0.849 | locus YKL203C, strain TOR2, hits give low values 0.648 | locus YLR113W, strain HOG1, hits give low values 0.51 | locus YLR403W, strain SFP1, hits give low values 0.566 | locus YML070W, strain DAK1, hits give low values 0.676 | locus YMR001C, strain CDC5, hits give low values 0.85 | locus YMR205C, strain PFK2 (second series), hits give low values 0.743 | locus YMR277W, strain FCP1, hits give low values 0.863 | locus YNL006W, strain LST8, hits give low values 0.87 | locus YNL020C, strain ARK1, hits give low values 0.71 | locus YNL161W, strain CBK1, hits give low values 0.87 | locus YNL183C, strain NPR1, hits give low values 0.516 | locus YNL207W, strain RIO2, hits give low values 0.818 | locus YNL222W, strain SSU72, hits give low values 0.864 | locus YOL078W, strain AVO1, hits give low values 0.847 | locus YOL136C, strain PFK27, hits give low values 0.651 | locus YOR119C, strain RIO1, hits give low values 0.61 | locus YOR231W, strain MKK1, hits give low values 0.447 | locus YOR329C, strain SCD5, hits give low values 0.847 | locus YPL031C, strain PHO85, hits give low values 0.495 | locus YPL153C, strain RAD53, hits give low values 0.512 | locus YPL204W, strain HRR25, hits give low values 0.486 | locus YPL209C, strain IPL1, hits give low values 0.85 | locus YPL256C, strain CLN2, hits give low values 0.438 | locus YPR025C, strain CCL1, hits give low values 0.863 | strain TSCII, hits give low values 0.838
inactive: locus YDL101C, strain DUN1, hits give low values 0.917 | locus YDL132W, strain cdc53, hits give low values 0.904 | locus YDL214C, strain PRR2, hits give low values 0.722 | locus YDR054C, strain cdc34, hits give low values 0.912 | locus YFR019W, strain FAB1, hits give low values 0.813 | locus YGR052W, strain FMP48, hits give low values 0.744 | locus YHR082C, strain KSP1, hits give low values 0.653 | locus YHR205W, strain SCH9, hits give low values 0.821 | locus YJL128C, strain PBS2, hits give low values 0.882 | locus YKL048C, strain ELM1, hits give low values 0.857 | locus YKL067W, strain YNK1, hits give low values 0.746 | locus YKL101W, strain HSL1, hits give low values 0.77 | locus YLR133W, strain CKI1, hits give low values 0.745 | locus YNL307C, strain MCK1 (second series), hits give low values 0.701 | locus YOR061W, strain CKA2, hits give low values 0.755 | locus YPR106W, strain ISR1, hits give low values 0.894 | locus YPR111W, strain DBF20, hits give low values 0.911 | strain NNK1, hits give low values 0.893
